# Assay results: ChEMBL document CHEMBL5606458, “ASAP - ZIKV NS2B-NS3 protease fluorescence single point” (2024)
# Screen size: about 2,700 compounds; about 160 (5.9%) showed an effect of 50% or more. Many of the other results were omitted from the sample, so strong results are more common in it than they were.
# Biological target: Nonstructural protein 3 (Zika virus) (UniProt A0A024AXB9)
# [1] = PRVABC59, Concentration 50.0 uM, Number of replicates 1.0
# Nonstructural protein 3 (Zika virus), sequence (A0A024AXB9 as listed by the source): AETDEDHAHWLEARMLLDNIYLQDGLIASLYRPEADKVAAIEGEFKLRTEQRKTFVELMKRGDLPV
structure (smiles),measurement,setting,value
NCc1ccc(/C=C/C(=O)C(=O)N2CCOCC2)cc1,inhibition,"PRVABC59, Concentration 49.5 uM, Number of replicates 2.0, Standard deviation 0.6564199696429821 %",37.2%
same,inhibition,"PRVABC59, Concentration 99.01 uM, Number of replicates 2.0, Standard deviation 0.38644007072414227 %",58.8%
same,inhibition,"PRVABC59, Concentration 198.0 uM, Number of replicates 2.0, Standard deviation 0.034408012774717715 %",79%
O=C(/C=C/c1ccc(N2CCNCC2)cc1)C(=O)N1CCOCC1,inhibition,"PRVABC59, Concentration 49.5 uM, Number of replicates 2.0, Standard deviation 0.677594356674037 %",0.889%
same,inhibition,"PRVABC59, Concentration 99.01 uM, Number of replicates 2.0, Standard deviation 0.8893426734771035 %",5.61%
same,inhibition,"PRVABC59, Concentration 198.0 uM, Number of replicates 2.0, Standard deviation 1.259902148857129 %",13.4%
CN(C)c1ccc(/C=C/C(=O)C(=O)N2CCOCC2)cc1,inhibition,"PRVABC59, Concentration 49.5 uM, Number of replicates 2.0, Standard deviation 0.8258165831779674 %",41.6%
same,inhibition,"PRVABC59, Concentration 99.01 uM, Number of replicates 2.0, Standard deviation 0.46055378654400303 %",57.5%
same,inhibition,"PRVABC59, Concentration 198.0 uM, Number of replicates 2.0, Standard deviation 1.0005081895850734 %",76.2%
COc1cc(Cc2c(-c3ccc(F)cc3)noc2C)nc(N2CCNCC2)n1,inhibition,"PRVABC59, Concentration 49.5 uM, Number of replicates 2.0, Standard deviation 1.339595433070256 %",48.7%
same,inhibition,"PRVABC59, Concentration 99.01 uM, Number of replicates 2.0, Standard deviation 0.7981008155972035 %",67.2%
same,inhibition,"PRVABC59, Concentration 198.0 uM, Number of replicates 2.0, Standard deviation 0.25862115465775987 %",83.1%
COc1cc(Cc2ccnc(N3CCNCC3)c2)nc(N2CCNCC2)n1,inhibition,"PRVABC59, Concentration 49.5 uM, Number of replicates 2.0, Standard deviation 1.782469122426121 %",19.2%
same,inhibition,"PRVABC59, Concentration 99.01 uM, Number of replicates 2.0, Standard deviation 1.2150848760245847 %",30.9%
same,inhibition,"PRVABC59, Concentration 198.0 uM, Number of replicates 2.0, Standard deviation 1.1140443816280838 %",44%
COc1cc(Cc2ccc3[nH]ncc3c2)nc(N2CCNCC2)n1,inhibition,"PRVABC59, Concentration 49.5 uM, Number of replicates 2.0, Standard deviation 0.053655972727460886 %",4.68%
same,inhibition,"PRVABC59, Concentration 99.01 uM, Number of replicates 2.0, Standard deviation 0.44117163102560114 %",11%
same,inhibition,"PRVABC59, Concentration 198.0 uM, Number of replicates 2.0, Standard deviation 0.2881536199967374 %",21.6%
CC(C)(C)OC(=O)N[C@H](C(=O)Nc1cccc(CN)c1)c1ccc(OCc2ccccc2)cc1,inhibition,"PRVABC59, Concentration 49.5 uM, Number of replicates 2.0, Standard deviation 0.15500599357942563 %",7.17%
same,inhibition,"PRVABC59, Concentration 99.01 uM, Number of replicates 2.0, Standard deviation 1.1863939989566727 %",43.6%
same,inhibition,"PRVABC59, Concentration 198.0 uM, Number of replicates 2.0, Standard deviation 0.6438743701278353 %",80.9%
CC(C)(C)OC(=O)N[C@H](C(=O)Nc1ccc(CN)cc1)c1ccc(OCc2ccccc2)cc1,inhibition,"PRVABC59, Concentration 49.5 uM, Number of replicates 2.0, Standard deviation 0.6279742186460096 %",5.64%
same,inhibition,"PRVABC59, Concentration 99.01 uM, Number of replicates 2.0, Standard deviation 1.57987158185777 %",32.3%
same,inhibition,"PRVABC59, Concentration 198.0 uM, Number of replicates 2.0, Standard deviation 0.42725710187082055 %",70.3%
CC(C)Nc1nc2ccc(C(=O)Nc3ccc4cn[nH]c4n3)cc2[nH]1,inhibition,"PRVABC59, Concentration 49.5 uM, Number of replicates 2.0, Standard deviation 0.40894109303235027 %",7.41%
same,inhibition,"PRVABC59, Concentration 99.01 uM, Number of replicates 2.0, Standard deviation 0.19020569275657198 %",13.2%
same,inhibition,"PRVABC59, Concentration 198.0 uM, Number of replicates 2.0, Standard deviation 0.6447955316488895 %",25.2%
CC(C)Nc1nc2ccc(C(=O)Nc3nnnn3-c3ccccn3)cc2[nH]1,inhibition,"PRVABC59, Concentration 50.0 uM, Number of replicates 2.0, Standard deviation 0.2871029833570578 %",13.5%
same,inhibition,"PRVABC59, Concentration 100.0 uM, Number of replicates 2.0, Standard deviation 0.2358348824788301 %",30.1%
same,inhibition,"PRVABC59, Concentration 200.0 uM, Number of replicates 2.0, Standard deviation 0.2742876440114413 %",66.8%
CCn1ccnc(N2CC[C@@H](C(=O)NC)C2)c1=O,inhibition,"PRVABC59, Concentration 49.5 uM, Number of replicates 2.0, Standard deviation 1.330415175115007 %",6.78%
same,inhibition,"PRVABC59, Concentration 99.01 uM, Number of replicates 2.0, Standard deviation 0.8792533922931717 %",13.1%
same,inhibition,"PRVABC59, Concentration 198.0 uM, Number of replicates 2.0, Standard deviation 1.1945536288283818 %",25%
c1ccc2c([C@H]3CCN(CC[C@H]4CCOC4)C3)c[nH]c2c1,inhibition,"PRVABC59, Concentration 49.5 uM, Number of replicates 2.0, Standard deviation 1.796591735840356 %",1.3%
same,inhibition,"PRVABC59, Concentration 99.01 uM, Number of replicates 2.0, Standard deviation 1.8008191859181881 %",8.43%
same,inhibition,"PRVABC59, Concentration 198.0 uM, Number of replicates 2.0, Standard deviation 1.4478420270377552 %",18.7%
CCCC[C@H](N)C(=O)N[C@H](C(=O)NCc1ccc(C(N)=O)cc1)c1ccc(OCc2ccccc2)cc1,inhibition,"PRVABC59, Concentration 49.5 uM, Number of replicates 2.0, Standard deviation 4.202595364768841 %",4.08%
same,inhibition,"PRVABC59, Concentration 99.01 uM, Number of replicates 2.0, Standard deviation 1.455996262112855 %",82.9%
same,inhibition,"PRVABC59, Concentration 198.0 uM, Number of replicates 2.0, Standard deviation 0.15670265711308018 %",99.2%
CCCC[C@H](N)C(=O)N[C@@H](C(=O)NCc1ccc(C(N)=O)cc1)c1ccc(OCc2ccccc2)cc1,inhibition,"PRVABC59, Concentration 49.5 uM, Number of replicates 2.0, Standard deviation 2.90329459480482 %",4.12%
same,inhibition,"PRVABC59, Concentration 99.01 uM, Number of replicates 2.0, Standard deviation 3.493094389705784 %",14.2%
same,inhibition,"PRVABC59, Concentration 198.0 uM, Number of replicates 2.0, Standard deviation 4.814160045121922 %",56.8%
CC(C)Cn1cccc(C(=O)Nc2ccnc3ccccc23)c1=O,inhibition,"PRVABC59, Concentration 49.5 uM, Number of replicates 2.0, Standard deviation 2.895437242130631 %",20.1%
same,inhibition,"PRVABC59, Concentration 99.01 uM, Number of replicates 2.0, Standard deviation 37.62280174563721 %",0.798%
same,inhibition,"PRVABC59, Concentration 198.0 uM, Number of replicates 2.0, Standard deviation 2.6549790189575497 %",10.2%
CCn1ccnc(N2CC[C@@H](CO)C2)c1=O,inhibition,"PRVABC59, Concentration 49.5 uM, Number of replicates 2.0, Standard deviation 1.691792032316267 %",9.83%
same,inhibition,"PRVABC59, Concentration 99.01 uM, Number of replicates 2.0, Standard deviation 1.0699999134098355 %",17.4%
same,inhibition,"PRVABC59, Concentration 198.0 uM, Number of replicates 2.0, Standard deviation 1.0674090623381738 %",29.5%
O=c1c(N2CC[C@H](CO)C2)nccn1C1CC1,inhibition,"PRVABC59, Concentration 49.5 uM, Number of replicates 2.0, Standard deviation 2.4909219053667124 %",11.8%
same,inhibition,"PRVABC59, Concentration 99.01 uM, Number of replicates 2.0, Standard deviation 2.8453613913030793 %",19.9%
same,inhibition,"PRVABC59, Concentration 198.0 uM, Number of replicates 2.0, Standard deviation 1.2782808722061834 %",35.4%
CCn1c(=O)c(N2CC[C@@H](CO)C2)nc2ccccc21,inhibition,"PRVABC59, Concentration 49.5 uM, Number of replicates 2.0, Standard deviation 1.0667198770713235 %",20.2%
same,inhibition,"PRVABC59, Concentration 99.01 uM, Number of replicates 2.0, Standard deviation 2.3733193853793706 %",36.2%
same,inhibition,"PRVABC59, Concentration 198.0 uM, Number of replicates 2.0, Standard deviation 1.8335969585925045 %",55.9%
N[C@H]1CCN(c2cccc(CNC(=O)c3ccc4[nH]c(=O)[nH]c4c3F)n2)C1,inhibition,"PRVABC59, Concentration 49.5 uM, Number of replicates 2.0, Standard deviation 1.7942103071905888 %",0.083%
same,inhibition,"PRVABC59, Concentration 99.01 uM, Number of replicates 2.0, Standard deviation 0.9354948212956848 %",1.95%
same,inhibition,"PRVABC59, Concentration 198.0 uM, Number of replicates 2.0, Standard deviation 18.65130084254076 %",51.2%
NC(=O)C1(N2CCCCC2)CCN(C(=O)C2CCN(c3ccc(C=O)cc3)CC2)CC1,inhibition,[1],55.7%
O=Cc1ccc(N2CCC(C(=O)N3CCN(c4cccc(O)c4)CC3)CC2)cc1,inhibition,[1],36.7%
N#CC1(c2ccccc2)CCN(C(=O)C2CCN(c3ccc(C=O)cc3)CC2)CC1,inhibition,[1],12.6%
